# From PubChem BioAssay AID1775 (NMMLSC, 2009)
# About 820 (0.37%) of roughly 220,000 compounds were called active. Cut-off read from the data, not from the text of the source: active = fluorescence above about 47; inactive = the rest. Many of the other results were omitted from the sample, so actives are more common in it than they were.
# Assay: green autofluorescence of compounds with avidin beads – biophysical, 488/530 nm, flow cytometry, artefact control, profiling panel (AID 1775)
# Details: compound fluorescence 488/530 nm, at 10 µM, stronger effect = higher value
row,SMILES,fluorescence (KMESF)
1,Oc1[nH]c2ccc(Br)cc2c1N=Nc1nn[nH]n1,4 (inactive)
2,CC(=O)NCC(=O)N1CCCC(C(=O)c2ccc3c4c(cccc24)CC3)C1 (centres undefined),80 (active)
3,Cn1c(SCC(=O)N2CCCc3ccccc32)nc2ccccc2c1=O,4 (inactive)
4,Cc1cc(NC(=O)CSc2nccn2-c2ccc([N+](=O)[O-])cc2)no1,25 (inactive)
5,COc1ccc(CCN2C(=O)CC(N3CCC(C(N)=O)CC3)C2=O)cc1OC (centres undefined),5 (inactive)
6,O=C(NNS(=O)(=O)c1ccc(F)cc1)c1cnccn1,10 (inactive)
7,O=C(NC1CC1)c1ccc(-c2ccccc2)cc1,11 (inactive)
8,CC1=CC(=C(C#N)c2nc3ccccc3s2)C=C(C)N1c1ccc(F)cc1F,9 (inactive)
9,O=C(c1ccco1)N1CCN(c2cccc(Cl)c2)CC1,13 (inactive)
10,CCNC(=O)CCc1nc(-c2ccc(C)cc2)no1,4 (inactive)
11,Cc1ccc(OCC(=O)Nc2nnc(-c3ccco3)s2)cc1,8 (inactive)
12,COC(=O)c1c(C(=O)OC)c(-c2cccc(C)c2)n2c1CS(=O)C2 (centres undefined),7 (inactive)
13,O=C(CCC(=O)N1CCCC1)Nc1ccc([N+](=O)[O-])cc1,9 (inactive)
14,Cc1nc2nc(SCC(=O)NCc3ccco3)nn2c(C)c1Cc1ccccc1,15 (inactive)
15,O=C(Cc1c(F)cccc1Cl)N1CCN(C(=O)c2ccco2)CC1,91 (active)
16,CC(C)OCCCNc1nc2c(c(=O)n(Cc3ccccc3F)c(=O)n2C)n1C,16 (inactive)
17,Cc1ncoc1C(=O)N1CCCC(C(=O)c2ccc3c4c(cccc24)CC3)C1 (centres undefined),10 (inactive)
18,CC(NC(=O)COC(=O)c1cc(=O)[nH]c2ccccc12)c1ccccc1 (centres undefined),7 (inactive)
19,Cc1ccc(C(=O)COC(=O)CCN2C(=O)C3C4CC(C(Br)C4Br)C3C2=O)cc1 (centres undefined),14 (inactive)
20,O=C(/C(=N\O)n1cncn1)c1ccc(Br)cc1Br,5 (inactive)
21,Cc1ccccc1N(C(=O)Cc1cccs1)C(C(=O)NC1CCCCC1)c1cn(C)nc1C (centres undefined),12 (inactive)
22,COc1ccc(CCNC(=O)CN(c2ccccc2)S(C)(=O)=O)cc1,9 (inactive)
23,C/C=C/C(=O)Nc1ccc(N2CCN(c3ccc(C(F)(F)F)cn3)CC2)nc1,8 (inactive)
24,CC(C(=O)NC1CCCC1)N(c1ccc(Oc2ccccc2)cc1)S(C)(=O)=O (centres undefined),9 (inactive)
25,CC(C)(C)OC(=O)N/N=C/c1cn(-c2ccccc2)nc1-c1cccnc1,13 (inactive)
26,Cc1ccc(-c2noc(CCC(N)=O)n2)cc1,19 (inactive)

row,SMILES,fluorescence (KMESF)
1,Cc1nnc(Nc2ccccc2F)s1,5 (inactive)
2,CN(C)c1ccc(/C=C/C(=O)c2ccc(O)cc2)cc1[N+](=O)[O-],6 (inactive)
3,O=C(COC(=O)Cn1cnc2ccccc2c1=O)NCc1ccccc1Cl,58 (active)
4,CN(C)/C(=N\OC(=O)c1ccccc1)c1nonc1N,8 (inactive)
5,CCOC(=O)c1sc(/N=C/Nc2nc(C)c(C(=O)OCC)s2)nc1C,54 (active)
6,CC(C)C(=O)Nc1c(O)c2ccccc2[nH]c1=O,10 (inactive)
7,Brc1ccc(CSc2ccc(-c3ccco3)nn2)cc1,13 (inactive)
8,CCOc1ccc(Br)cc1CSC(=N)N,8 (inactive)
9,Clc1ccc(C2CC(c3cccs3)n3ncnc3N2)cc1Cl (centres undefined),7 (inactive)
10,C/C(=N\Nc1cccc(C(=O)O)c1)c1ccc2c(c1)Nc1ccccc1S2,11 (inactive)
11,CCCCc1nc2c(=O)[nH]c3ccccc3c2o1,26 (inactive)
12,CC(C)CCNC(=O)CN(C(=O)Cn1nnc(-c2ccc(F)cc2)n1)C1CCCC1,14 (inactive)
13,O=C1CS(=O)CN1c1ccc(Oc2ccccc2)cc1 (centres undefined),9 (inactive)
14,Cc1ccc(CN2C(=O)N/C(=C/c3cc(C)n(-c4ccccn4)c3C)C2=O)cc1,16 (inactive)
15,Cc1ccnc(NC(=O)CCC(=O)N(CC(=O)NCCc2ccccc2)Cc2cccs2)c1,9 (inactive)
16,CCN(CC(=O)Nc1cccc(S(N)(=O)=O)c1)Cc1nc2ccccc2c(=O)[nH]1,7 (inactive)
17,COc1ccc(Cl)cc1N(CC(=O)N/N=C/c1ccc(OCC(N)=O)cc1)S(C)(=O)=O,10 (inactive)
18,Cc1ccc(NC(=O)c2cccnc2C(=O)Nc2ccc(C)cc2)cc1,10 (inactive)
19,CCN(CC)C(=O)CC(c1ccc2c(c1)OCO2)c1c(OC)cc(OC)c2c(-c3ccccc3)cc(=O)oc12 (centres undefined),8 (inactive)
20,Cc1ccc2nc(-c3cccnc3)c(NC3CCCC3)n2c1,9 (inactive)
21,COCCCn1c(-c2cccs2)nc2nc3ccccc3nc21,6 (inactive)
22,CCc1ccccc1NC(=O)Cc1cn(C)c2ccccc12,10 (inactive)
23,O=C(CCc1[nH]c2ccccc2c1Sc1ccccc1)N(CCO)CCO,16 (inactive)
24,Cc1cc(=O)n2[nH]c(-c3sccc3-n3c(C)ccc3C)cc2n1,5 (inactive)
25,COc1ccc(NC(=O)Cn2c(=O)n(Cc3ccco3)c(=O)c3ccccc32)cc1,36 (inactive)
26,Cc1cc(C(=O)NCCc2ccc(Cl)cc2)n(-c2ccccc2)n1,6 (inactive)

row,SMILES,fluorescence (KMESF)
1,O=C(CCCCn1c(=O)[nH]c2ccccc2c1=O)NCc1ccc2c(c1)OCO2,81 (active)
2,CCOc1cnc(C(=O)NNC(=O)c2ccccc2Br)o1,15 (inactive)
3,CCCc1nc(SCC(=O)Nc2ccc(S(=O)(=O)N(C)C)cc2)c2ccccc2n1,1 (inactive)
4,O=C(CN1CCN(c2ccc(Cl)cc2)CC1)N1CCCC1,13 (inactive)
5,CCNC(=O)CCc1nc(-c2ccc(C(C)(C)C)cc2)no1,49 (active)
6,Fc1ccc(Cn2nnnc2C(c2cccs2)N2CCCCCC2)cc1 (centres undefined),62 (active)
7,CCOc1ccc(-c2nnc(-c3ccco3)o2)cc1,8 (inactive)
8,CCOC(=O)c1sc(NC(=O)c2ccncc2)nc1C,4 (inactive)
9,N#Cc1ccc(N2Cc3ccccc3/C2=N/C(=O)Nc2ccc(Cl)cc2)cc1,15 (inactive)
10,Cc1nc2c(-c3ccc(F)cc3)c(C)nn2c(C)c1CCC(=O)NCc1ccco1,6 (inactive)
11,COc1cc2c(cc1OC)C(c1ccc(C)o1)CC(=O)N2 (centres undefined),22 (inactive)
12,CN(c1ccccc1)c1ccc(/C=c2\s/c(=C(/C#N)C(=O)C(C)(C)C)n(Cc3ccco3)c2=O)cc1,453 (active)
13,O=C(Cc1c[nH]c2ccccc12)OCCOC(=O)Cc1c[nH]c2ccccc12,21 (inactive)
14,CCCC1C(c2ccccc2)C(C#N)(C#N)C2(C#N)CC1(N)NC2=O (centres undefined),90 (active)
15,CC(=O)Nc1cccc(Oc2cc(C#N)c(C#N)cc2N2CCOCC2)c1,7 (inactive)
16,Cc1ccc2c(C)c(C(=O)N3CCC(N4CCC(C(=O)NC5CC5)CC4)CC3)oc2c1,8 (inactive)
17,CCOC(=O)N1CCN(c2cc(C)c([N+](=O)[O-])cc2F)CC1,7 (inactive)
18,CNC(=S)N1CCC(NC(=O)C(Cc2ccc(F)cc2)NC(C)=O)CC1 (centres undefined),10 (inactive)
19,Cc1cccc(N2CCN(Cc3c(C)n(C)n(-c4ccccc4)c3=O)CC2)c1C,16 (inactive)
20,O=C(CSc1ccccc1F)NC1CCS(=O)(=O)C1 (centres undefined),9 (inactive)
21,Cc1c(CN2CCCC(C(=O)c3cccc(Cl)c3)C2)c(=O)n(-c2ccccc2)n1C (centres undefined),67 (active)
22,N=C(N)SCc1cccc2ccccc12,68 (active)
23,COC(=O)c1ccc(S(=O)(=O)N(CCO)Cc2ccccc2)n1C,6 (inactive)
24,O=C(Nc1cccc(-c2nc3ccccc3[nH]2)c1)c1ccc(C(=O)Nc2cccc(-c3nc4ccccc4[nH]3)c2)cc1,151 (active)
25,CCOC(=O)c1cc2c(=O)[nH]c(C(Cl)(Cl)Cl)nc2o1,5 (inactive)
26,O=C(CSc1ccccc1)Nc1ccc(C(=O)Nc2cccc(O)c2)cc1,15 (inactive)

row,SMILES,fluorescence (KMESF)
1,Cn1c(CCC(=O)OCC(=O)NCc2ccccc2Cl)nc(=O)c2ccccc21,21 (inactive)
2,Cc1ccc(-c2cn(S(=O)(=O)c3cccc([N+](=O)[O-])c3)nc2N)cc1,2 (inactive)
3,CN(C)c1ccc(/C=C/C(=O)c2ccc(C(C)(C)C)cc2)cc1[N+](=O)[O-],57 (active)
4,Cc1ccc(OCC(=O)Nc2ccc(-c3nnc(-c4ccco4)o3)cc2)cc1,50 (active)
5,CSc1ccccc1NC(=O)Cc1ccc(Br)cc1,12 (inactive)
6,COc1cccc(C(=O)Nc2ccc(N3CCCC3)cc2)c1,9 (inactive)
7,Cc1cs/c(=N\N=C\c2ccc(O)cc2)n1Cc1ccco1,7 (inactive)
8,CN(CCOc1ccccc1)Cc1nc2cc(Cl)ccc2c(=O)[nH]1,19 (inactive)
9,COc1ccccc1NC(=O)CCCc1c[nH]c2ccccc12,257 (active)
10,CC(=O)Nc1ccc(NC(=O)COc2ccccc2C(=O)Nc2cccc(Cl)c2Cl)cc1,14 (inactive)
11,c1ccc2c(CSCc3nc4ccccc4[nH]3)cccc2c1,9 (inactive)
12,Cc1cc(C)nc(/N=C2\NC(=O)CC(C(=O)O)N2c2ccc(Cl)cc2Cl)n1 (centres undefined),66 (active)
13,CCc1cccc(C)c1N(C(=O)Cn1c(CO)nc2ccccc21)C(C)COC (centres undefined),5 (inactive)
14,FC(F)Oc1ccccc1C1CC(c2ccc(Br)s2)Nc2ncnn21 (centres undefined),72 (active)
15,O=C(COC(=O)Cn1cnc2ccccc2c1=O)NCC12CC3CC(CC(C3)C1)C2,5 (inactive)
16,COc1ccc(N2CC(C)Cn3c2nc2c3c(=O)n(Cc3ccccc3F)c(=O)n2C)c(OC)c1 (centres undefined),54 (active)
17,COC(=O)c1cn(C(=O)c2ccc(Cl)cc2)c2ccccc12,4 (inactive)
18,COc1ccc(CCNC(=O)CCCCn2c(=O)[nH]c3ccccc3c2=O)cc1OC,39 (inactive)
19,C=CC1C(OC2OC(CO)C(O)C(O)C2O)OC=C(C(=O)OC)C1CC1CC(=O)CC(CC(=O)CCc2ccc(O)cc2)O1 (centres undefined),8 (inactive)
20,CCOCN(C(=O)Cn1c(C(C)O)nc2ccccc21)c1c(C)cccc1CC (centres undefined),57 (active)
21,COc1ccc2c(c1)cc1n2CCN=C1NN,7 (inactive)
22,N/C(=N\OC(=O)CCn1cccc(C(F)(F)F)c1=O)c1ccc(OC(F)(F)F)cc1,8 (inactive)
23,COc1cc2c(cc1OC)C(c1ccncc1)CC(=O)N2 (centres undefined),47 (active)
24,CC(C)/C=N/NC(=O)c1cc(Br)ccc1O,2 (inactive)
25,CC(CO)(CO)NC(=O)c1ccc(=O)[nH]n1,4 (inactive)
26,COC/C=C/C1=CC2=CC(=O)C(C)(OC(=O)CCC(=O)OC)C(=O)C2=CO1 (centres undefined),10 (inactive)
